# In PubChem BioAssay (EPA / NIEHS):
# “And” between values parts separate entries of the source, which are not always exact repeats. Equal values may be shown once. Results filed as inconclusive are left out. A structure can be active in one record and inactive in another. The source made the active and inactive calls. Rule for the calls: active = hit-call score of the fitted dose curve at least 0.9, where 1 is the maximum; inconclusive = response in the unintended direction; inactive = score below 0.9.
# Assays:
# [1] = molecular target: human Matrix Metalloproteinase-9 (MMP9), MMP9 (gene 4318) (UniProt P14780); experiment: NVS_ENZ_hMMP9: NovaScreen (NVS) Enzymatic Assay for human Matrix Metalloproteinase-9 (MMP9) (AID 2283190);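 note: cell-free recombinant MMP9 protease activity read by fluorescent substrate signal; active means inhibition seen as loss of fluorescence signal versus DMSO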
# In short: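 Cell-free fluorescence-intensity enzyme activity assay using extracted protein, read 1 h after dosing. Loss of signal versus DMSO baseline indicates inhibition; primary screen in duplicate at 25 uM, actives followed up in concentration series.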
# [2] = molecular target: human Phosphoinositide 3-kinase alpha (PI3Ka), PIK3CA (gene 5290) (UniProt P42336); experiment: NVS_ENZ_hPI3Ka: NovaScreen (NVS) Enzymatic Assay for human Phosphoinositide 3-kinase alpha (PI3Ka) (AID 2283196)
# In short: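 Enzyme activity as fluorescence after mobility-shift separation of substrate and product, 1 h reaction, recombinant human PI3Kα; concentration-response to 50 uM max for chemicals passing a 25 uM duplicate screen.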
# [3] = molecular target: human Protein Tyrosine Phosphatase Non-receptor Type 4 (PTPN4), PTPN4 (gene 5775) (UniProt P29074); experiment: NVS_ENZ_hPTPN4: NovaScreen (NVS) Enzymatic Assay for human Protein Tyrosine Phosphatase Non-receptor Type 4 (PTPN4) (AID 2283208)
# In short: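 Screened in duplicate at 25 uM, with hits then titrated to a top concentration of 50 uM. Recombinant Sf9-derived PTPN4 turnover was read by fluorescence with electrophoretic separation, 1.33 h after compound addition. DMSO served as baseline.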
# [4] = molecular target: human Phosphodiesterase 4A1 (PDE4A1), PDE4A (gene 5141) (UniProt P27815); experiment: NVS_ENZ_hPDE4A1: NovaScreen (NVS) Enzymatic Assay for human Phosphodiesterase 4A1 (PDE4A1) (AID 2283191)
# In short: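 Fluorescent substrate turnover by recombinant PDE4A1 read after 1 h by mobility-shift separation. Primary duplicate screen at 25 uM; hits retested in concentration series with a 50 uM maximum, relative to DMSO.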
# [5] = molecular target: human Phosphodiesterase 5 (PDE5), PDE5A (gene 8654) (UniProt O76074); experiment: NVS_ENZ_hPDE5: NovaScreen (NVS) Enzymatic Assay for human Phosphodiesterase 5 (PDE5) (AID 2283194)
# In short: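 Screening began in duplicate at 25 uM, with actives taken into concentration-response. Enzyme activity of recombinant PDE5 toward its substrate was measured at 1 h by fluorescence mobility-shift detection, relative to DMSO controls.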
# [6] = molecular target: Tyrosine-protein phosphatase non-receptor type 14 (Homo sapiens) (UniProt Q15678); experiment: NVS_ENZ_hPTPN14: NovaScreen (NVS) Enzymatic Assay for human Protein Tyrosine Phosphatase Non-receptor Type 14 (PTPN14) (AID 2283206)
# In short: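 Fluorescent substrate turnover by recombinant human PTPN14 was measured 0.5 h after compound addition, with substrate and product separated by mobility shift. Single-point screening at 25 uM, then concentration-response up to 50 uM for chemicals meeting threshold (e.g., 30% inhibition).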
# [7] = molecular target: human p21 Activated Kinase 4 (PAK4), PAK4 (gene 10298) (UniProt O96013); experiment: NVS_ENZ_hPAK4: NovaScreen (NVS) Enzymatic Assay for human p21 Activated Kinase 4 (PAK4) (AID 2283189)
# In short: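 Extracted PAK4 enzyme activity read by fluorescence with mobility-shift separation 1 h after chemical addition. Duplicate single-concentration screen at 25 uM, DMSO as negative control.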
# [8] = molecular target: human Phosphodiesterase 10 (PDE10), PDE10A (gene 10846) (UniProt Q9Y233); experiment: NVS_ENZ_hPDE10: NovaScreen (NVS) Enzymatic Assay for human Phosphodiesterase 10 (PDE10) (AID 2283195)
# In short: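 Fluorescence readout after mobility-shift separation of substrate and product, 1 h reaction with recombinant human enzyme. Single-concentration duplicates at 25 uM, then concentration-response up to 50 uM for chemicals reaching threshold; DMSO baseline.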
# [9] = molecular target: PPP2CA (gene 5515) (UniProt P67775); experiment: NVS_ENZ_hPPP2CA: NovaScreen (NVS) Enzymatic Assay for human Protein Phosphatase 2 Aatalytic subunit Alpha (PPP2CA) (AID 2283199)
# In short: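 Cell-free phosphatase activity: fluorescent substrate turnover by recombinant human enzyme, resolved by mobility shift at 1.33 h. Compounds passing the 25 uM duplicate primary screen were rerun in singleton series with a 50 uM top concentration.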
# [10] = molecular target: Serine/threonine-protein phosphatase PP1-alpha catalytic subunit (Homo sapiens) (UniProt P62136); experiment: NVS_ENZ_hPPP1CA: NovaScreen (NVS) Enzymatic Assay for human Protein Phosphatase 1 Aatalytic subunit Alpha (PPP1CA) (AID 2283200)
# In short: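 Chemicals were first screened in duplicate at 25 uM, and those passing threshold (e.g. 30% inhibition) were run as concentration series to 50 uM. Cell-free recombinant protein, 1.33 h read, fluorescent substrate/product mobility-shift detection, normalised to DMSO.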
# [11] = molecular target: human Protein Tyrosine Phosphatase Non-receptor Type 1 (PTPN1), PTPN1 (gene 5770) (UniProt P18031); experiment: NVS_ENZ_hPTPN1: NovaScreen (NVS) Enzymatic Assay for human Protein Tyrosine Phosphatase Non-receptor Type 1 (PTPN1) (AID 2283201)
# In short: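 Chemicals were first tested in duplicate at 25 uM, and those passing threshold went on to singleton concentration series topping at 50 uM. Recombinant enzyme, specific substrate, product separated by mobility shift, fluorescence read at 1.33 h; activity loss relative to DMSO.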
# [12] = molecular target: Tyrosine-protein phosphatase non-receptor type 11 (Homo sapiens) (UniProt Q06124); experiment: NVS_ENZ_hPTPN11: NovaScreen (NVS) Enzymatic Assay for human Protein Tyrosine Phosphatase Non-receptor Type 11 (PTPN11) (AID 2283202)
# In short: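 Compounds first tested in duplicate at 25 uM; those reaching ~30% inhibition rerun in singleton concentration-response, top 50 uM. Phosphatase activity measured after 0.5 h by fluorescence with mobility-shift separation, relative to DMSO.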
# [13] = molecular target: human Phosphatase and Tensin Homolog (PTEN), PTEN (gene 5728) (UniProt P60484); experiment: NVS_ENZ_hPTEN: NovaScreen (NVS) Enzymatic Assay for human Phosphatase and Tensin Homolog (PTEN) (AID 2283203)
# In short: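 Loss of fluorescent product signal after mobility-shift separation reports PTEN activity, recombinant human enzyme, 1 h after compound addition. Single 25 uM duplicate screen, then concentration-response on actives; DMSO baseline.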
# [14] = molecular target: Tyrosine-protein phosphatase non-receptor type 12 (Homo sapiens) (UniProt Q05209); experiment: NVS_ENZ_hPTPN12: NovaScreen (NVS) Enzymatic Assay for human Protein Tyrosine Phosphatase Non-receptor Type 12 (PTPN12) (AID 2283204)
# In short: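 Single-concentration duplicates (25 uM) preceded singleton concentration-response up to 50 uM for chemicals passing threshold. Cell-free recombinant PTPN12 activity was read 1.33 h after dosing via fluorescence after mobility-shift separation; loss of signal versus DMSO.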
# [15] = molecular target: Tyrosine-protein phosphatase non-receptor type 13 (Homo sapiens) (UniProt Q12923); experiment: NVS_ENZ_hPTPN13: NovaScreen (NVS) Enzymatic Assay for human Protein Tyrosine Phosphatase Non-receptor Type 13 (PTPN13) (AID 2283205)
# In short: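 Screened first at a single 25 uM in duplicate; compounds passing the threshold (e.g. 30% inhibition) were rerun in concentration series, top 50 uM. Recombinant enzyme, fluorescent substrate, mobility-shift separation, 0.5 h read. Data fitted as inhibition relative to DMSO.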
# [16] = molecular target: human Protein Tyrosine Phosphatase Non-receptor Type 2 (PTPN2), PTPN2 (gene 5771) (UniProt P17706); experiment: NVS_ENZ_hPTPN2: NovaScreen (NVS) Enzymatic Assay for human Protein Tyrosine Phosphatase Non-receptor Type 2 (PTPN2) (AID 2283207)
# In short: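 Activity measured as fluorescence after mobility-shift separation of substrate and product, 1 h after compound. Duplicate single-point 25 uM primary testing, concentration series for actives; inhibition scored as signal loss relative to DMSO baseline.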
# [17] = molecular target: human Protein Tyrosine Phosphatase Non-receptor Type 9 (PTPN9), PTPN9 (gene 5780) (UniProt P43378); experiment: NVS_ENZ_hPTPN9: NovaScreen (NVS) Enzymatic Assay for human Protein Tyrosine Phosphatase Non-receptor Type 9 (PTPN9) (AID 2283209)
# In short: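 Sf9-expressed enzyme in a cell-free assay, fluorescence read 1.33 h after dosing with mobility-shift separation of substrate and product. Tested at 25 uM in duplicate, then up to 50 uM; signal loss versus DMSO.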
# [18] = molecular target: human Protein Tyrosine Phosphatase Non-receptor Type 6 (PTPN6), PTPN6 (gene 5777) (UniProt P29350); experiment: NVS_ENZ_hPTPN6: NovaScreen (NVS) Enzymatic Assay for human Protein Tyrosine Phosphatase Non-receptor Type 6 (PTPN6) (AID 2283210)
# In short: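 Recombinant human PTPN6 from SF9 cells, enzyme activity followed by fluorescence after mobility-shift separation of substrate and product at 1.33 h. Chemicals first tested at a single 25 uM in duplicate, then confirmed across concentration series; loss of signal relative to DMSO.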
# [19] = molecular target: human Protein Tyrosine Phosphatase Receptor Type B (PTPRB), PTPRB (gene 5787) (UniProt P23467); experiment: NVS_ENZ_hPTPRB: NovaScreen (NVS) Enzymatic Assay for human Protein Tyrosine Phosphatase Receptor Type B (PTPRB) (AID 2283211)
# In short: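 Recombinant human PTPRB with a fluorescent substrate, product separated by electrophoretic mobility shift; read 1 h after dosing. Primary screen in duplicate at 25 uM; actives then retested in concentration series; loss of signal versus DMSO.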
# Chain of human Protein Tyrosine Phosphatase Receptor Type B (PTPRB), PTPRB (gene 5787) (P23467 whole entry, looked up): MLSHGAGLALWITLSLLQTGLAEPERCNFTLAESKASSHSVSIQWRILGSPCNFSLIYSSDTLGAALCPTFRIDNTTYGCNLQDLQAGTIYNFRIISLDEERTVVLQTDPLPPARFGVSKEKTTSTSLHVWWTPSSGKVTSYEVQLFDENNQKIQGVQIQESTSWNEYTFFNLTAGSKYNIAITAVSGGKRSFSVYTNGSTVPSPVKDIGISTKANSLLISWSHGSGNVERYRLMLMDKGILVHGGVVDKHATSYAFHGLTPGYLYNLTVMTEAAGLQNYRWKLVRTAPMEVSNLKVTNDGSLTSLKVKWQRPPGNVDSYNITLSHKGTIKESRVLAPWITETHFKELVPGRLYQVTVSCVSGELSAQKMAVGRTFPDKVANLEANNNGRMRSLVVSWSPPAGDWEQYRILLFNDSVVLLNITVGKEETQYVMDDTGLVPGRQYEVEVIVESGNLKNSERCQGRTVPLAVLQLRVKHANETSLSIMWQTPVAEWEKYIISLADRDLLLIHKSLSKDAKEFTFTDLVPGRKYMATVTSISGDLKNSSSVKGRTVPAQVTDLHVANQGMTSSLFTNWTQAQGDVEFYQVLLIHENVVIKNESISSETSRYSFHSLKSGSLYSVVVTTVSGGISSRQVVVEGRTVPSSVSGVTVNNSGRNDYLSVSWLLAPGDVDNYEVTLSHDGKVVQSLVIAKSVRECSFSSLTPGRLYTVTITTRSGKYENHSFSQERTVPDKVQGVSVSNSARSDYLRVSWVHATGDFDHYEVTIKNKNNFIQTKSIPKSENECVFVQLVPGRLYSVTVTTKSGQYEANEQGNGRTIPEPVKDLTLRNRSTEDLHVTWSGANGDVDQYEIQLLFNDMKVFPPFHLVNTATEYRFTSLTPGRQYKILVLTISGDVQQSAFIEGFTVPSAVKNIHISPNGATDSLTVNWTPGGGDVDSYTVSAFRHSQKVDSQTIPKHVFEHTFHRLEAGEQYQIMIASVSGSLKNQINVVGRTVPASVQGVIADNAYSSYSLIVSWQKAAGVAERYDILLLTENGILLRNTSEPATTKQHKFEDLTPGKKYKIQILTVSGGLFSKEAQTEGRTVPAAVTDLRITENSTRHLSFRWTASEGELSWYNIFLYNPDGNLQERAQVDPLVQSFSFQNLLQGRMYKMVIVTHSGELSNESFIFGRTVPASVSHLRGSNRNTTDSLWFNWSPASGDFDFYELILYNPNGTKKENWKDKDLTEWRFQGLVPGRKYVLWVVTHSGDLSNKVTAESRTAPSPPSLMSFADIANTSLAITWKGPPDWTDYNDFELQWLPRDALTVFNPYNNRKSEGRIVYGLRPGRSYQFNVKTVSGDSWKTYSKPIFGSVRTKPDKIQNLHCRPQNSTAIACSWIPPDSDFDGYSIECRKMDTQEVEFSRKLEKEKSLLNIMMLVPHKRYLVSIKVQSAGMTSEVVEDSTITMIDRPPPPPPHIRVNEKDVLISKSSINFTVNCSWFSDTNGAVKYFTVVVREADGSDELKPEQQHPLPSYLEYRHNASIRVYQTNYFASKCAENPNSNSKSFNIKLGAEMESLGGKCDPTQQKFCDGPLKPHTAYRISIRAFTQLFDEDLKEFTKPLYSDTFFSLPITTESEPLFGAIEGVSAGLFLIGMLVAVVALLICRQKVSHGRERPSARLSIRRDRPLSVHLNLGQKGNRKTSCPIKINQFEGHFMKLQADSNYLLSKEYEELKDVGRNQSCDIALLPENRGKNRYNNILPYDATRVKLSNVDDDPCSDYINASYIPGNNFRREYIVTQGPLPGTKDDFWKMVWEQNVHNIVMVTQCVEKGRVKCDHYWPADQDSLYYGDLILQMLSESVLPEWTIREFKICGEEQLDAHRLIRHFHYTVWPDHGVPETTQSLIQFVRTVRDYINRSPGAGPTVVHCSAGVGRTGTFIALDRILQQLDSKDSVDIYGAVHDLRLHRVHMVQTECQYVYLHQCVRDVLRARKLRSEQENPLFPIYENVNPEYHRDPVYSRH
# Chain of human Protein Tyrosine Phosphatase Non-receptor Type 9 (PTPN9), PTPN9 (gene 5780) (P43378 whole entry, looked up): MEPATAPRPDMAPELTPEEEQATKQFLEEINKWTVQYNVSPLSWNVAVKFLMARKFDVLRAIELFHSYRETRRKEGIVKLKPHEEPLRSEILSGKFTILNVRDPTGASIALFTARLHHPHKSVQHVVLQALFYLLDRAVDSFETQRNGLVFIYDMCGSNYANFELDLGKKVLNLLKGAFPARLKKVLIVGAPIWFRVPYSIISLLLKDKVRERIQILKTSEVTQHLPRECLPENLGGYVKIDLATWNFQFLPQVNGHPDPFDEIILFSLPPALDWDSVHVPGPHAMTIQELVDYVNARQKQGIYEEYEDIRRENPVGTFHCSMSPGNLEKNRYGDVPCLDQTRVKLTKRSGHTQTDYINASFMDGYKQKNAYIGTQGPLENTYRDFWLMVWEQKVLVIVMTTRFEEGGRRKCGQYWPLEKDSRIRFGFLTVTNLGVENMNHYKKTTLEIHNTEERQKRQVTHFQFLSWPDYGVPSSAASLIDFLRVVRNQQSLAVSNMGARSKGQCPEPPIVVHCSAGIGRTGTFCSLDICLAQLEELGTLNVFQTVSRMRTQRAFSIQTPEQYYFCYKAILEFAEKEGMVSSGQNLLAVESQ
# Chain of Tyrosine-protein phosphatase non-receptor type 12 (Homo sapiens) (Q05209 whole entry, looked up): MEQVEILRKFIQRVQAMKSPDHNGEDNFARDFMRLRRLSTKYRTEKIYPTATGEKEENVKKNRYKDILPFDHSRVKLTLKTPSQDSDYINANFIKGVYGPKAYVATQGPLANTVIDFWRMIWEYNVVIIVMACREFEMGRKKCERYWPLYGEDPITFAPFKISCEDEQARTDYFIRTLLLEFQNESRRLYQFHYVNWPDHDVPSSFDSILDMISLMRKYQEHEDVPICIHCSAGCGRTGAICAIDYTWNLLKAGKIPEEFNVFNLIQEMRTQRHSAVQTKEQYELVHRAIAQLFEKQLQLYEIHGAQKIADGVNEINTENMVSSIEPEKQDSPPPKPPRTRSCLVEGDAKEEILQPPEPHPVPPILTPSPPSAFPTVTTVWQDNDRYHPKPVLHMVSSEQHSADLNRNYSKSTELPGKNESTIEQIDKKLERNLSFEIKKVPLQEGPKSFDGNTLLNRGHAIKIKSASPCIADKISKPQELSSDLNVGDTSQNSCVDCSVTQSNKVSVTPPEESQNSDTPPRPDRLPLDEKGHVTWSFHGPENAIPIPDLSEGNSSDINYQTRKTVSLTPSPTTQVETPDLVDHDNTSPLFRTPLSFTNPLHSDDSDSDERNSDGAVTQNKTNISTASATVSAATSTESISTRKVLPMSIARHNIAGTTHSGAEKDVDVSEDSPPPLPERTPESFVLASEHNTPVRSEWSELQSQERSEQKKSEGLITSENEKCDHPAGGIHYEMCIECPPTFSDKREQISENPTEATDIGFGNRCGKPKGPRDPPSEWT
# Chain of human Phosphatase and Tensin Homolog (PTEN), PTEN (gene 5728) (P60484 whole entry, looked up): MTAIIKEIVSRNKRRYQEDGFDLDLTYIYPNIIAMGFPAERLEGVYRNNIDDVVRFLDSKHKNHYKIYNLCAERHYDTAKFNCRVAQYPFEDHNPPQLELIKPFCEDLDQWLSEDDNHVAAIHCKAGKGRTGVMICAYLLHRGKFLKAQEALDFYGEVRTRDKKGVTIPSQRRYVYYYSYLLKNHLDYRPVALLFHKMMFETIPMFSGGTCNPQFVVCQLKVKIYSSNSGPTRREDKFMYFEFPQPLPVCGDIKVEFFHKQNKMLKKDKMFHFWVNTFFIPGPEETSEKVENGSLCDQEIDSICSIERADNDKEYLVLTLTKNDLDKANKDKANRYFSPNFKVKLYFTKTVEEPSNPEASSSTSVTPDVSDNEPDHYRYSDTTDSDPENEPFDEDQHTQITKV
# Chain of human Phosphodiesterase 4A1 (PDE4A1), PDE4A (gene 5141) (P27815 whole entry, looked up): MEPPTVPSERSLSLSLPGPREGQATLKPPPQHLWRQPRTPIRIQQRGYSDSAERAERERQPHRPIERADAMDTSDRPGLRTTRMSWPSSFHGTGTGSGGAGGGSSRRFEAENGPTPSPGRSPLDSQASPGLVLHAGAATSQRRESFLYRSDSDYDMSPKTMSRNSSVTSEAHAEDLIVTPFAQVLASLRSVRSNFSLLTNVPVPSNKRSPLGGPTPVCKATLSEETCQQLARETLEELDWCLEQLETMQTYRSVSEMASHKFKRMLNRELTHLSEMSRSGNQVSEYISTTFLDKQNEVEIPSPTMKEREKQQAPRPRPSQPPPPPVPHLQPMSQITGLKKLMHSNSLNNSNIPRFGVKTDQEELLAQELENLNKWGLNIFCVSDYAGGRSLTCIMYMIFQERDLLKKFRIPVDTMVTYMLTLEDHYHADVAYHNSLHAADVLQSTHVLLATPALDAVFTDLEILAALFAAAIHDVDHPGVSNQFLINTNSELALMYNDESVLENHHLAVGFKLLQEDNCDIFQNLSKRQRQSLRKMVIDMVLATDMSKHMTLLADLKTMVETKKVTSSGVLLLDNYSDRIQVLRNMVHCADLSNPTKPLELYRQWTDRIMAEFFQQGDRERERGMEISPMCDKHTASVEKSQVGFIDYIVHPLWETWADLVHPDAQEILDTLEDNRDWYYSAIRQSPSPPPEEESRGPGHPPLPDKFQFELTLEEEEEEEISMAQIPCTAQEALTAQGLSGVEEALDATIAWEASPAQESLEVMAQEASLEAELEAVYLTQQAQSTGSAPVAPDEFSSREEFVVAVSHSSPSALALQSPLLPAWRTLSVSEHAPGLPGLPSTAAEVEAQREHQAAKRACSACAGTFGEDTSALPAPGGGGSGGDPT
# Chain of human Protein Tyrosine Phosphatase Non-receptor Type 2 (PTPN2), PTPN2 (gene 5771) (P17706 whole entry, looked up): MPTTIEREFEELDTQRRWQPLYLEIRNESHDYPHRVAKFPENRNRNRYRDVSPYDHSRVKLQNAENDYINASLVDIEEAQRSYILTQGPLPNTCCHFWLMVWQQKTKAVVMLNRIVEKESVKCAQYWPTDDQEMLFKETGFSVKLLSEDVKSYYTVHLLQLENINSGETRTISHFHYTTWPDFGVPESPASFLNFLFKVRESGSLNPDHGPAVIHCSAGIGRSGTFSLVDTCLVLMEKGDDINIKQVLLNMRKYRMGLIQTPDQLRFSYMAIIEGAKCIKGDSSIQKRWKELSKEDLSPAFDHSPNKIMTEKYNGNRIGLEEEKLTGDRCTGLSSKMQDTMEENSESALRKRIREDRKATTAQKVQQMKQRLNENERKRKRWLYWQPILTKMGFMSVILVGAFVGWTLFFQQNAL
smiles,measurement,setting,value
Cc1ccn2nc(S(=O)(=O)Nc3c(F)cccc3F)nc2n1,outcome,[1],inactive
same,outcome,[2],inactive
same,outcome,[3],inactive
CC1(C(=O)Nc2ccc(O)c(Cl)c2Cl)CCCCC1,outcome,[2],inactive
CSc1nc(NC(C)C)nc(NC(C)C)n1,AC50,[4],3.43 µM (active)
same,AC50,[5],5.79 µM (active)
CCNc1nc(Cl)nc(NC(C)(C)C#N)n1,AC50,[4],0.39 µM (active)
same,AC50,[5],13.6 µM (active)
same,outcome,[6],inactive
CN(C)[C@@H]1C(=O)C(C(N)=O)=C(O)[C@@]2(O)C(=O)C3=C(O)c4c(O)cccc4[C@@](C)(O)[C@H]3[C@H](O)[C@@H]12,AC50,[7],9.28 µM (active)
same,outcome,[7],inactive
same,AC50,[4],23.1 µM (active)
same,AC50,[5],6.97 µM (active)
same,outcome,[8],inactive
same,AC50,[2],4.72 µM (active) and 4.22 µM (active) and 15.1 µM (active)
same,outcome,[2],inactive
same,AC50,[9],23.1 µM (active)
same,AC50,[10],17.4 µM (active)
same,AC50,[11],23.1 µM (active)
same,AC50,[12],10.9 µM (active) and 2.67 µM (active)
same,AC50,[13],2.52 µM (active) and 1.53 µM (active) and 2.46 µM (active)
same,AC50,[14],3.91 µM (active) and 18.2 µM (active) and 1.8 µM (active)
same,AC50,[15],2.9 µM (active)
same,AC50,[6],26.3 µM (active)
same,AC50,[16],20.1 µM (active)
same,AC50,[3],12.1 µM (active)
same,AC50,[17],2.57 µM (active)
same,AC50,[18],41.4 µM (active)
same,AC50,[19],29.7 µM (active) and 10.1 µM (active)
same,outcome,[19],inactive
CCOP(=S)(Oc1cnc(C(C)(C)C)nc1)OC(C)C (stereo unspecified),outcome,[9],inactive
CCOP(=S)(OCC)OC(Cl)C(Cl)(Cl)Cl (stereo unspecified),outcome,[11],inactive
same,AC50,[17],12.7 µM (active)
C#CC(C)(C)NC(=O)c1cc(Cl)cc(Cl)c1,outcome,[13],inactive
same,outcome,[16],inactive
CC(C)[C@H](C(=O)O[C@H](C#N)c1cccc(Oc2ccccc2)c1)c1ccc(Cl)cc1,outcome,[13],inactive
CCCCSP(=O)(SCCCC)SCCCC,outcome,[14],inactive
COc1cc(OC)nc(Sc2cccc(Cl)c2C(=O)O)n1,outcome,[14],inactive
CCc1cccc(CC)c1N(COC)C(=O)CCl,outcome,[16],inactive
N#CSCSC#N,outcome,[17],inactive
CCCCOC(=O)c1ccccc1C(=O)O,outcome,[18],inactive
